Screening results as filed in PubChem.
In the library only some 2.3% were active in any assay of this set; here they are far more common.
ERp5 inh = ERp5 (human) disulfide isomerase inhibition. Q15084. ERp5 insulin aggregation, absorbance 650 nm, 90 min. inhibition, % at 9.99 µM. 0.05% of 350,000 active;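 active = mean replicate inhibition above about 25%, with every replicate also reaching it, limit read from the data, passing the limit was not always enough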
DENV2 CPE = protects cells from dengue virus 2 cytopathic effect | DENV2-infected cells, cytopathic effect rescue, plate reader | CPE inhibition, % at 9.99 µM | 1.7% of 350,000 active | AID 651640; in the data active = CPE inhibition above about 20%, passing the limit was not always enough; tested in BHK-21 cells
PDI turbidity = PDI (human) enzyme inhibition. P07237. 0.052% of 350,000 active. inhibition, % at 10 µM. AID 588391. PDI insulin aggregation turbidity, A650, 90 min;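 active = mean inhibition across replicates of 30% or more, whatever share of single replicates reach that level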
SIRT5 inh = inhibitors of human sirtuin-5 desuccinylase; Q9NXA8; Purified SirT5, succinyl-peptide AMC, trypsin-coupled fluorescence; inhibition, % at 15 µM; 1.1% of 330,000 active; in the data active = inhibition above about 15%
Target sequence (Q9NXA8 whole entry, looked up): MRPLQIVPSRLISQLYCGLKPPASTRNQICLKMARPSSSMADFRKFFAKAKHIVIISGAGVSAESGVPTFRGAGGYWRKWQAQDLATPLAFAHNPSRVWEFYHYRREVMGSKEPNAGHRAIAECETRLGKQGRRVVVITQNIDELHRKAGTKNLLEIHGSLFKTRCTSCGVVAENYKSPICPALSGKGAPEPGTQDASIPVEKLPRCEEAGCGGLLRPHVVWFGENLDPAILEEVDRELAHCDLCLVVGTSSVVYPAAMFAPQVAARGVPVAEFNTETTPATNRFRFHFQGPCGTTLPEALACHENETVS
Rtt109 HAT inh = inhibitors of Candida albicans Rtt109/Vps75 histone acetyltransferase. AID 540336. Q5AAJ8. inhibition, % at 34.9 µM. purified Rtt109/Vps75, ThioGlo CoA-SH fluorescence, 4 h. 0.16% of 330,000 active;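 active = inhibition of at least 50% in every replicate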
Hits are given with their value.

Results for NCCc1ccccc1 ?
ERp5 inh: inactive; DENV2 CPE: 43; SIRT5 inh: inactive; Rtt109 HAT inh: inactive

Results for O=C(Cc1ccccc1)N1CC2(C1)[C@H](c1ccccc1)[C@H](CO)N2Cc1cccc(F)c1 ?
ERp5 inh: inactive; DENV2 CPE: inactive; SIRT5 inh: inactive

Results for Nc1ccccc1C(=O)OCCc1ccccc1 ?
ERp5 inh: inactive; DENV2 CPE: 78; Rtt109 HAT inh: inactive

Results for Nc1ccc(CC2=NCCN2)cc1 ?
ERp5 inh: inactive; DENV2 CPE: 38; PDI turbidity: inactive; SIRT5 inh: inactive; Rtt109 HAT inh: inactive

Results for O=C(Cc1cccnc1)N1CCCCN2[C@H](C1)[C@@H](c1ccc(/C=C/c3ccccc3)cc1)[C@@H]2CO ?
ERp5 inh: inactive; DENV2 CPE: inactive; SIRT5 inh: inactive

Results for C=C(Cl)CSC(=S)N(CC)CC ?
ERp5 inh: inactive; DENV2 CPE: 32; Rtt109 HAT inh: inactive

How did COc1ccc(N2C(=O)NC(=O)/C(=C/c3ccc([N+](=O)[O-])s3)C2=O)cc1 do in these assays?
ERp5 inh: inactive; DENV2 CPE: inactive; PDI turbidity: inactive; SIRT5 inh: 16

What do the screens show for `COC(=O)C1=C(c2ccc(-c3ccccc3)c(F)c2)C[C@@H]2CC[C@H]1N2C(=O)NCCc1ccccc1`?
ERp5 inh: inactive; DENV2 CPE: 30; PDI turbidity: inactive; SIRT5 inh: inactive; Rtt109 HAT inh: inactive

How did COc1ccccc1N1C(=O)NC(=O)/C(=C\c2cnn(-c3ccccc3)c2)C1=O do in these assays?
ERp5 inh: inactive; PDI turbidity: inactive; SIRT5 inh: inactive; Rtt109 HAT inh: inactive

Results for CCCCOC(=O)c1ccccc1N ?
ERp5 inh: inactive; DENV2 CPE: inactive; Rtt109 HAT inh: inactive

How did COC(=O)C1=C(c2ccccc2OCc2ccccc2)C[C@@H]2CC[C@H]1N2C(=O)NCc1ccc(Cl)cc1 do in these assays?
ERp5 inh: inactive; DENV2 CPE: 58; PDI turbidity: inactive; Rtt109 HAT inh: inactive

What do the screens show for `O=C(N/N=C/c1c(O)n(Cc2ccccc2)c(=O)[nH]c1=O)c1ccccc1O`?
PDI turbidity: inactive; Rtt109 HAT inh: inactive

What do the screens show for `CCCNC(=O)[C@H]1[C@H](CO)[C@H]2Cn3c(cccc3=O)[C@H]2N1C`?
ERp5 inh: inactive; DENV2 CPE: inactive; SIRT5 inh: inactive

What do the screens show for `Cc1sc2ccccc2c1CC1=NCCN1`?
ERp5 inh: inactive; DENV2 CPE: inactive; PDI turbidity: inactive; SIRT5 inh: inactive; Rtt109 HAT inh: inactive

How did CC=Cc1ccc2n(c1=O)C[C@H]1[C@H](CO)[C@@H](C(=O)OC)[C@@H]2N1S(=O)(=O)c1ccccc1C (mixture of isomers) do in these assays?
ERp5 inh: inactive; DENV2 CPE: inactive; SIRT5 inh: inactive

How did COC(=O)C1=C(c2c(C)noc2C)C[C@@H]2CC[C@H]1N2C(=O)N1CCC(C)CC1 do in these assays?
ERp5 inh: inactive; DENV2 CPE: 51; PDI turbidity: inactive; Rtt109 HAT inh: inactive

Results for COc1ccccc1N1C(=O)NC(=O)/C(=C/c2ccc([N+](=O)[O-])s2)C1=O ?
ERp5 inh: inactive; DENV2 CPE: inactive; SIRT5 inh: 18

How did COc1cccc(N2C(=O)NC(=O)/C(=C/c3ccc([N+](=O)[O-])s3)C2=O)c1 do in these assays?
ERp5 inh: inactive; DENV2 CPE: inactive; PDI turbidity: inactive; SIRT5 inh: 15; Rtt109 HAT inh: inactive

What do the screens show for `COc1cccc(-c2ccc([C@@H]3[C@H]4CN(C(=O)Cc5ccncc5)CCCCN4[C@H]3CO)cc2)c1`?
ERp5 inh: inactive; DENV2 CPE: inactive; SIRT5 inh: inactive

How did CN1CC(C(=O)c2ccc(Cl)cc2)C(c2ccccc2)C1 (stereo unspecified) do in these assays?
ERp5 inh: inactive; DENV2 CPE: inactive; PDI turbidity: inactive; SIRT5 inh: 27; Rtt109 HAT inh: inactive

What do the screens show for `Cc1ccccc1-c1ccc([C@@H]2[C@H](CO)N3CCCCN(C(=O)Cc4ccccn4)C[C@@H]23)cc1`?
ERp5 inh: inactive; DENV2 CPE: inactive; SIRT5 inh: inactive

What do the screens show for `O=S(=O)(c1cc(Cl)cc(Cl)c1)N1Cc2cc(N3CCOCC3)ccc2-n2nncc2C1`?
ERp5 inh: inactive; DENV2 CPE: 108; SIRT5 inh: inactive

Results for O=C(N/N=C/c1c(O)n(CCc2ccccc2)c(=O)[nH]c1=O)c1ccccc1O ?
ERp5 inh: inactive; DENV2 CPE: inactive; PDI turbidity: inactive; SIRT5 inh: 38; Rtt109 HAT inh: inactive

What do the screens show for `CN1CC(C(=O)c2cccs2)C(c2ccc(Cl)cc2)C1` (stereo unspecified)?
ERp5 inh: inactive; DENV2 CPE: inactive; PDI turbidity: inactive; SIRT5 inh: inactive; Rtt109 HAT inh: inactive

Results for O=C(Cc1ccccn1)N1CC2(C1)[C@@H](c1ccccc1)[C@@H](CO)N2Cc1ccccn1 ?
ERp5 inh: inactive; DENV2 CPE: inactive; SIRT5 inh: inactive

Results for COC(=O)C1=C(c2ccc(-c3ccccc3)c(F)c2)C[C@@H]2CC[C@H]1N2C(=O)NCCNC(C)=O ?
ERp5 inh: inactive; DENV2 CPE: inactive; PDI turbidity: inactive; Rtt109 HAT inh: inactive

How did O=C(O)[C@@H]1[C@@H](CO)[C@@H]2Cn3c(ccc(C4=CCCCC4)c3=O)[C@H]1N2C(=O)Cc1ccccn1 do in these assays?
ERp5 inh: inactive; DENV2 CPE: inactive; SIRT5 inh: inactive

Results for CN(C)[C@@H]1C(=O)C(C(N)=O)=C(O)[C@@]2(O)C(=O)C3=C(O)c4c(O)cccc4[C@@](C)(O)[C@H]3[C@H](O)[C@@H]12 ?
ERp5 inh: inactive; DENV2 CPE: inactive; PDI turbidity: inactive; SIRT5 inh: 41; Rtt109 HAT inh: inactive

What do the screens show for `O=C(Cc1ccccn1)N1CCCCN2[C@H](CO)[C@H](c3ccc(-c4ccccc4F)cc3)[C@@H]2C1`?
ERp5 inh: inactive; DENV2 CPE: inactive; SIRT5 inh: inactive

How did CN(C)CC1CSCCC1(O)c1ccc(C(F)(F)F)cc1 (stereo unspecified) do in these assays?
ERp5 inh: inactive; DENV2 CPE: 69; PDI turbidity: inactive; SIRT5 inh: inactive; Rtt109 HAT inh: inactive

How did COc1ccc(N2C(=O)NC(=O)/C(=C\c3ccc([N+](=O)[O-])s3)C2=O)cc1 do in these assays?
ERp5 inh: inactive; DENV2 CPE: inactive; PDI turbidity: inactive; SIRT5 inh: 20; Rtt109 HAT inh: inactive

What do the screens show for `CN(C)[C@@H]1C(=O)C(C(N)=O)=C(O)[C@@]2(O)C(=O)C3=C(O)c4c(O)cccc4[C@@](C)(O)C3C[C@@H]12` (stereo partly specified)?
ERp5 inh: inactive; DENV2 CPE: inactive; PDI turbidity: inactive; SIRT5 inh: 20; Rtt109 HAT inh: inactive

How did CN(C)CC1CSCCC1(O)c1ccc(Cl)cc1 (stereo unspecified) do in these assays?
PDI turbidity: inactive; Rtt109 HAT inh: inactive

What do the screens show for `O=C(O)[C@@H]1[C@@H](CO)[C@@H]2Cn3c(ccc(-c4cccnc4)c3=O)[C@H]1N2S(=O)(=O)c1ccccc1F`?
ERp5 inh: inactive; DENV2 CPE: inactive; SIRT5 inh: inactive
